# Experimental data reported in PubChem BioAssay (NCATS).
# Results filed as inconclusive are left out. The source made the active and inactive calls. Calls come from the whole dose curve; as a rule, active = well fitted cell-killing curve with a large enough effect; inconclusive = small, poorly fitted or top-dose-only effect; inactive = no such curve, though single readings can be large or run the other way.
# Test: qHTS of pediatric cancer cell lines to identify multiple opportunities for drug repurposing: Primary screen for NB1643 cells (AID 1347099); note: nearly all actives have a fitted effect of over 50% in size
# Conditions: NB1643 neuroblastoma viability, CellTiter-Glo luminescence, 48 h; series mostly up to 46 µM
# From the text: Drug repurposing or repositioning has been offered as a strategy for drug development in oncology programs. This approach has special potential for childhood cancers and other rare or orphan diseases, where the expected return on new drug development has been a disincentive to pharmaceuticals. […] In this project we exploit the poly-pharmacology of drugs to discover new indications via phenotypic screening of a panel of 19 well-characterized cell lines derived from solid tumors seen in children and adolescents. The goal is to identify approved drugs with previously unrecognized anticancer properties that has the potential to reveal new mechanisms and biological processes involved in carcinogenesis or drug resistance. We employed a titration-based paradigm (quantitative high-throughput screening or qHTS), where all compounds were tested at multiple concentrations for their effect on cell viability. Concentration-response curves (CRCs) were derived directly from the primary screen, and both potency and efficacy values were used to identify compounds with robust bioactivity profiles. We screened the NIH Chemical Genomics Center (NCGC) Pharmaceutical Collection (NPC) and Mechanism Interrogation Plate (MIPE) small molecule collections of approved and investigational compounds against these cell lines; and measured metabolically active cells after 48 hours of compound treatment as a proxy for cell viability. […] Assay Submitter: Nathalia J. Martinez, National Center for Advancing Translational Sciences, National Institutes of Health, Rockville, MD, USA; email: natalia.martinez@nih.gov Shen, M et al. Quantitative high-throughput phenotypic screening of pediatric cancer cell lines identifies multiple opportunities for drug repurposing. Oncotarget 2017 Dec 19;9(4):4758-4772. PMID 29435139.
# The cells were obtained from University of North Carolina (UNC), Pediatric Preclinical Testing Program (PPT), and Coriell Institute (CI). qHTS cell viability assay: Cells were assayed in growth media at a density of 500-1,000 cells/well. Five microliters of cells were dispensed into 1,536-well, white, solid-bottom, TC-treated plates (Greiner Bio One) using a multidrop dispenser and incubated at 37 degrees C, 5% CO2, under a humidified atmosphere for 5 hours. Twenty-three nanoliters of compounds and controls (neutral control DMSO or positive control bortezomib at final concentration of 2.3 µM) were subsequently transferred by Kalypsys pintool. For primary screens, the MIPE collection was tested at 11-point dilutions (final concentrations range from 0.78 nM to 46 µM) and the NPC collection at 8-point dilutions (final concentrations range from 0.59 nM to 46 µM). Compounds tested in follow-up screens were assayed at 11-point dilutions. Cells were incubated for 48 hours, followed by addition of 3 µL of CellTiter-Glo (Promega). After a 15 min incubation at room temperature, samples were analyzed for luminescence intensity using a ViewLux High-throughput CCD imager equipped with clear filters.
# Potency is the fitted concentration of half-maximal effect.
row,Structure (SMILES),Potency
1,COc1cc(C)c(C=CC(C)=CC=CC(C)=CC(=O)O)c(C)c1C,inactive
2,Oc1ccc([C@@H]2Oc3ccc(O)cc3[C@@H]3CCC[C@@H]32)cc1,16.6 µM (active)
3,CC(C)c1cnn2c(NCc3ccccc3)cc(NCCCCCCN)nc12,18.7 µM (active)
4,O=C1NC(O)CCN1[C@@H]1O[C@H](CO)[C@H](O)[C@H]1O (stereo not given in full),inactive
5,Cc1ncc(-c2ccnc(Nc3ccc(S(C)(=O)=O)cc3)n2)n1C(C)C,2.35 µM (active)
6,CC(C)n1cnc2c(NCCc3ccc(O)cc3)nc(-c3csc4ccccc34)nc21,3.32 µM (active)
7,CCc1cc(C(C)=NOCc2ccc(C3CCCCC3)c(C(F)(F)F)c2)ccc1CN1CC(C(=O)O)C1,2.64 µM (active)
8,O=C(O)CCCCC(CCSCc1ccccc1)SCc1ccccc1 (stereo not given),10.5 µM (active)
9,C[C@H](NCc1ccc2c(c1)nc(NC(=O)c1ccc(-c3cn[nH]c3)s1)n2CCc1ccccc1)C(C)(C)C,1.18 µM (active)
10,CCc1ccc(C(=O)Nc2cc(CN3CCN(C)CC3)cc(C(F)(F)F)c2)cc1C#Cc1cnc2ccnn2c1,1.18 µM (active)
11,O=C(O)C=Cc1ccc(Cn2ccnc2)cc1,inactive
12,CCCCCCCCCCCCc1ccc(S(=O)(=O)Nc2nncs2)cc1,inactive
13,CN[C@@H]1C[C@H]2O[C@@](C)([C@H]1OC)n1c3ccccc3c3c4c(c5c6ccccc6n2c5c31)C(=O)N[C@H]4O,0.526 µM (active)
14,CC(=O)O[C@H]1C[C@@H]2CC[C@H]3[C@H]4C[C@H]([N+]5(C)CCCCC5)[C@@H](OC(C)=O)[C@@]4(C)CC[C@@H]3[C@@]2(C)C[C@H]1N1CCCCC1,inactive
15,C=CCNC1=C2C[C@@H](C)C[C@H](OC)[C@@H](O)[C@@H](C)C=C(C)[C@H](OC(N)=O)[C@@H](OC)C=CC=C(C)C(=O)NC(=CC1=O)C2=O,1.48 µM (active)
16,C[C@@]12C[C@@]3(O)O[C@@H](O1)[C@]1(COC(=O)c4ccccc4)[C@@H]3C[C@@]12O[C@@H]1O[C@H](CO)[C@@H](O)[C@H](O)[C@@H]1O,inactive
17,COc1cc(C=CC(=O)CC(=O)C=Cc2ccc(O)c(OC)c2)ccc1O,12.1 µM (active)
18,C[C@H]1[C@@H](OC(=O)CCC(=O)O)O[C@@H]2O[C@@]3(C)CC[C@@H]4[C@H](C)CC[C@@H]1[C@@]24OO3,4.18 µM (active)
19,CC(=O)OCC(=O)[C@@]1(O)CC[C@H]2[C@@H]3CCC4=CC(=O)CC[C@]4(C)[C@@H]3C(=O)C[C@@]21C,inactive
20,COc1ccc(S(=O)(=O)Nc2cccnc2Nc2ccc(O)cc2)cc1,inactive

row,Structure (SMILES),Potency
1,CC(C)c1cc(C(C)C)c(CC(=O)NS(=O)(=O)Oc2c(C(C)C)cccc2C(C)C)c(C(C)C)c1,16.6 µM (active)
2,COC(=O)[C@@H]1CC2=CC(=O)CC[C@]2(C)[C@@]23O[C@@H]2C[C@@]2(C)[C@H](CC[C@@]24CCC(=O)O4)[C@@H]13,inactive
3,Cc1coc2c1C(=O)C(=O)c1c-2ccc2c(C)cccc12,inactive
4,O=C(Nc1ccc(Oc2ccnc3[nH]ccc23)c(F)c1)c1cccn(-c2ccc(F)cc2)c1=O,inactive
5,FC(F)(F)c1ccc(Nc2nc3ccc(Oc4ccnc(-c5ncc(C(F)(F)F)[nH]5)c4)cc3[nH]2)cc1,16.6 µM (active)
6,CC(C)N1[N]C(=C2C=c3cc(O)ccc3=N2)c2c(N)ncnc21,18.7 µM (active)
7,CC1(C)[C@H](O[C@H]2O[C@H](C(=O)O)[C@@H](O)[C@H](O)[C@H]2O[C@@H]2O[C@H](C(=O)O)[C@@H](O)[C@H](O)[C@H]2O)CC[C@@]2(C)[C@H]1CC[C@]1(C)[C@H]2C(=O)C=C2[C@H]3C[C@@](C)(C(=O)O)CC[C@]3(C)CC[C@]21C,inactive
8,CNC(=O)c1ccc(Nc2cc(Nc3ccccc3S(=O)(=O)C(C)C)c3cc[nH]c3n2)nc1,5.26 µM (active)
9,O=C1NC(=O)C(=Cc2ccc3nccc(-c4ccncc4)c3c2)S1,1.32 µM (active)
10,CC(=O)OCC(=O)[C@@]12N=C(C)O[C@H]1C[C@H]1[C@@H]3CCC4=CC(=O)C=C[C@]4(C)[C@@H]3[C@@H](O)C[C@@]12C,inactive
11,CC(C)C[C@H](NC(=O)[C@@H](NC(=O)c1cccc(-c2ccccc2)n1)[C@@H](C)O)B(O)O,0.0743 µM (active)
12,Cc1cn([C@@H]2O[C@H](CO)[C@@H](O)[C@H]2F)c(=O)[nH]c1=O,inactive
13,COc1ccc2c(c1OC)C(=O)OC2[C@H]1c2c(cc3c(c2OC)OCO3)CCN1C (stereo not given in full),1.18 µM (active)
14,CC[C@]12C=CCN3CC[C@@]4(c5cc([C@@]6(C(=O)OC)C[C@H]7C[C@@H](C(C)(F)F)CN(Cc8c6[nH]c6ccccc86)C7)c(OC)cc5N(C)[C@H]4[C@@](O)(C(=O)OC)[C@H]1OC(C)=O)[C@@H]32,0.132 µM (active)
15,CCN(CC)CCCCNc1ncc2c(n1)N(C)C(=O)N(c1c(Cl)c(OC)cc(OC)c1Cl)C2,16.6 µM (active)
16,CC(=O)N1CCN(c2ccc(OCc3nn(C)c(C)c3-c3cccc4c(CCCOc5cccc6ccccc56)c(C(=O)O)n(Cc5cccnc5)c34)cc2)CC1,0.209 µM (active)
17,O=[N+]([O-])c1cn2c(n1)OC[C@@H](OCc1ccc(OC(F)(F)F)cc1)C2,inactive
18,Nc1ccn(C[C@@H](CO)OCP(=O)(O)O)c(=O)n1,inactive
19,CCc1nc(-c2cccc(C)c2)c(-c2ccnc(NC(=O)c3ccccc3)c2)s1,18.7 µM (active)
20,C[C@H]1C[C@H]2[C@@H]3CCC4=CC(=O)C=C[C@]4(C)[C@@H]3C(=O)C[C@]2(C)[C@@]1(O)C(=O)CO,inactive
